Assay outcomes (PubChem)
sEH inhibitor: soluble epoxide hydrolase inhibitors, primary screen, biochemical, human sEH; 91,000 compounds, 0.34% hits; Bifunctional epoxide hydrolase 2 (Homo sapiens), P34913; AID 707, 2007; recombinant human sEH enzymatic activity assay; inhibition, % at 2 µM; in the data active means inhibition above about 80%
CYP2C9 act: human CYP2C9 activators, primary screen, biochemical, luminescence | recombinant CYP2C9, luciferin-H conversion; stronger effect = higher value; factor 1 = untreated enzyme, 0 = blocked | activation factor at 5 µM | 96,000 compounds, 1.4% hits | AID 1024, 2008;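 active means activation factor of 2 or more for CYP2C9 at a 5 µM dose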;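 further: 0 = sulfaphenazole-blocked wells and 1 = vehicle-only wells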
CYP2C19 act: human CYP2C19 activators, primary screen, biochemical, luminescence; Cytochrome P450 2C19 (Homo sapiens), P33261; recombinant CYP2C19, luciferin-H EGE luminescence; stronger effect = higher value; 0 = fully inhibited enzyme, 1 = untreated enzyme; activation factor at 5 µM; 96,000 tested, under 10 active; AID 1025, 2008;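 active means activation factor of at least 2 at 5 µM in the primary screen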;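 further: 0 = wells with 2.5 mM tranylcypromine and 1 = vehicle-only wells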
Target sequence (P33261 whole entry, looked up): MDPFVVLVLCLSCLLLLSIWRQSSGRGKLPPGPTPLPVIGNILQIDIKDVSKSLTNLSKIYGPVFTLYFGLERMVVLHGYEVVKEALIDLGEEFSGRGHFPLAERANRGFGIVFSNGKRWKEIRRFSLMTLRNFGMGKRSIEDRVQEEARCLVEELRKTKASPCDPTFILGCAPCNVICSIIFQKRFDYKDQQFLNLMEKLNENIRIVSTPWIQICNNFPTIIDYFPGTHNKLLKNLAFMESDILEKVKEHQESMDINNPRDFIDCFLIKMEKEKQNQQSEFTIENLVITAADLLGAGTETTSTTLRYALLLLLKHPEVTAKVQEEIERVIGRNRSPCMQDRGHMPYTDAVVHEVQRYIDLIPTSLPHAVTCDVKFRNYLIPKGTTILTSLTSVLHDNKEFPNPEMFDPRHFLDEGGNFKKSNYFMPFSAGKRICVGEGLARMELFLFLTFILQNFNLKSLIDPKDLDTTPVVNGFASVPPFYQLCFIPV
CYP2C19 inhib: blockers of cytochrome P450 2C19 activity – biochemical, luminescence, ADME assay, primary screen. CYP2C19 Supersomes, luciferin-H EGE luminescence, 30 min. 96,000 compounds, 21% hits. P33261. AID 778, 2007. inhibition, % at 5 µM;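 active means CYP2C19 inhibition above a set limit at 5 µM in the primary screen, cut at about 50% in these data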;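 further: plate controls were negative control wells for no effect and 2.5 mM tranylcypromine positive control for full effect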
CYP2C9 inhib: blockers of cytochrome P450 2C9 activity – biochemical, luminescence, ADME assay, primary screen | P11712 | CYP2C9 Supersomes, luciferin-H conversion | inhibition, % at 5 µM | 96,000 compounds, 20% hits;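 active means blocking of liver enzyme CYP2C9 beyond about 50% at 5 µM, limit read from the data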
sEH activator: soluble epoxide hydrolase activators, primary screen, biochemical, human sEH. Bifunctional epoxide hydrolase 2 (Homo sapiens), P34913. purified human sEH enzymatic activity, activator screen. activation, % at 2 µM. 91,000 compounds, 0.04% hits. AID 717, 2007; in the data active means activation above about 37%
* hit, by the source's call; / = no result given. Compounds with a hit are over-represented: about 27% of the library has one in this group of screens.

SMILES | sEH inhibitor | CYP2C9 act | CYP2C19 act | CYP2C19 inhib | CYP2C9 inhib | sEH activator
Cn1nnnc1P(=O)(c1ccccc1)c1ccccc1 | -6 | 1 | 1.1 | -14 | 0 | 8
CC1CC(C)CN(CCCNC(=O)CCNC(=O)Cn2ccc3ccccc3c2=O)C1 (stereo unspecified) | -5 | 1 | 0.9 | 8 | -1 | 3
COC(=O)c1ccc(Nc2cc(C)nc(-c3ccccc3O)n2)cc1 | / | 0.4 | 0.8 | 21 | 59* | /
Cc1cccc(NC(=O)C2CCCN2C(=O)Oc2ccccc2)c1 (stereo unspecified) | 13 | 0.4 | 0.1 | 88* | 57* | -10
COC(=O)c1ccc(NC(=O)Nc2ccc(F)c(Cl)c2)cc1 | 62 | 0.8 | 0.9 | 6 | 18 | -62
O=C(CN1C(=O)COc2ccccc21)N(Cc1cccnc1)Cc1ccccc1F | 7 | 0.5 | 0.6 | 40 | 54* | -8
O=C1OC(c2ccccc2)C2(CCCC2)C(=O)C12CCCC2 (stereo unspecified) | -3 | 1 | 0.8 | 23 | 3 | 1
COc1ccc(NC(=O)NCc2ccccn2)cc1 | 17 | / | / | / | / | -15
Cc1occc1-c1nc(-c2ccncc2)no1 | 6 | 0.3 | 0 | 98* | 68* | -4
COC(=O)c1cccc(NC(=O)c2cccc(OC)c2)c1 | -15 | 0.8 | 0.5 | 50 | 23 | 11
Cc1oc(/N=C/c2ccc3c(c2)OCO3)c(C#N)c1C | -1 | 0.9 | 0.8 | 25 | 10 | 0
O=C(CN1CCN(c2ncccn2)CC1)NCCC1=CCCCC1 | 8 | 0.1 | 0.5 | 54* | 94* | -7
Cc1ccc(NC(=O)CS(=O)CC(=O)N(CC(=O)NC2CCCC2)c2cc(C)ccc2C)cc1 (stereo unspecified) | -3 | 0.3 | 0.7 | 35 | 71* | 4
Cc1ccccc1CN(c1ccc(C(=O)Nc2ccccc2C(=O)NCc2ccco2)cc1)S(C)(=O)=O | 1 | 0.2 | 0 | 99* | 83* | 1
CCOC(=O)/C=C1\Nc2ccccc2SC1=O | 1 | 0.5 | 0.6 | 44 | 49 | 3
O=C(c1ccc(Cl)cc1)c1ccc(CN2C(=O)c3ccccc3C2=O)o1 | -15 | 0.5 | 0.9 | 11 | 46 | 14
O=C(O)c1cc2sccc2s1 | -8 | 0.9 | 0.9 | 6 | 8 | 7
COCCN1Cc2cccc(C(=O)Nc3cc(C)cc(C)c3)c2C1=O | 12 | 0.6 | 1 | -1 | 38 | -11
Nc1nnc(Cc2ccc(Cl)c(Cl)c2)s1 | 8 | 0.9 | 0.4 | 58* | 8 | -4
CO/N=C/C(=N\Nc1ccc(OC)cc1)C(=O)c1ccc(OC)cc1 | 1 | 0.3 | 0.7 | 32 | 68* | 0
O=C(O)CCc1nc(-c2ccccc2)no1 | 8 | 1 | 1 | -1 | 1 | -7
CCOC(=O)C1=C(C)N(c2ccccc2)C(=O)C1CC(=O)O (stereo unspecified) | / | 0.6 | 0.5 | 53* | 41 | /
COc1ccc(N(C(=O)c2ccco2)S(=O)(=O)c2ccccc2)cc1 | 6 | 0.1 | 0.1 | 87* | 92* | -8
Cc1ccc(-n2nnnc2SCC(=O)c2cc(C)n(CC3CCCO3)c2C)cc1 (stereo unspecified) | / | 1.1 | 0.6 | 42 | -13 | /
OC1(c2ccc(OC(F)F)cc2)CSC(=Nc2cccnc2)N1C1CC1 (stereo unspecified) | -5 | 0.6 | 0 | 100* | 42 | 4
SMILES | sEH inhibitor | CYP2C9 act | CYP2C19 act | CYP2C19 inhib | CYP2C9 inhib | sEH activator
O=C(CSc1nnc(-c2ccco2)n1CC1CCCO1)N1CCCCC1 (stereo unspecified) | 3 | 1.3 | 0.5 | 52* | -25 | -8
COc1cccc(C2=CC(c3cc(OC)ccc3OC)n3nnnc3N2)c1 (stereo unspecified) | / | 0.3 | 0.6 | 35 | 68* | /
CCCOc1cc(N(CC)CC)ccc1/C=C(/C#N)c1nc2ccc(C)cc2[nH]1 | -1 | 0.4 | 0.8 | 22 | 58* | 4
Cc1c(C(=O)NCC2CCCO2)sc2nc(-c3ccc(F)cc3)cn12 (stereo unspecified) | / | 0.4 | 1 | -2 | 55* | /
COc1ccc(C(=O)Nn2c(SCC(=O)NC3CCCC3)nc3ccccc3c2=O)cc1 | 9 | 0.8 | 1 | -2 | 18 | -6
O=C(NCCNC(=O)C1CC2CCC1C2)C1CC2CCC1C2 (stereo unspecified) | -13 | 1.1 | 1 | 0 | -8 | 15
O=C(Nc1cc2c(cc1Br)OCCO2)c1ccco1 | -14 | / | / | / | / | 14
CCc1cccc(NC(=O)Nc2cccs2)c1 | 51 | 0.6 | 0.7 | 28 | 38 | -51
O=C(Cn1c(=O)n(CCCC(=O)NC2CCCC2)c(=O)c2ccccc21)NCCC1=CCCCC1 | / | 0.3 | 0.8 | 23 | 68* | /
COC(=O)Cn1c(C)c(C#N)c2ccccc21 | 9 | / | / | / | / | -9
CC(=O)Nc1ccc(S(=O)(=O)N2CCC(NC(C)=O)(c3cccc(F)c3)CC2)cc1 | 21 | 0.3 | 0.1 | 93* | 75* | -17
CC(=O)C1C(c2ccco2)c2c(noc2C)CC1(C)O (stereo unspecified) | -4 | 1 | 1.1 | -5 | 4 | 4
Nc1nc2n(n1)C(c1ccc(Cl)cc1)CC(c1ccc(F)cc1)N2 (stereo unspecified) | / | 0.9 | 0.8 | 22 | 7 | /
CCC(=O)Nc1c(OC(=O)CC)ccc2c(C)cc(=O)oc12 | 0 | / | / | / | / | -1
Cc1cccc(C)c1OCC(=O)N/N=C/c1cccn1C | 8 | / | / | / | / | -6
O=C(CN1CCN(c2ncc(C(F)(F)F)cc2Cl)CC1)N1CCN(c2ncc(C(F)(F)F)cc2Cl)CC1 | -1 | 0.2 | 0.4 | 62* | 82* | -2
COc1cccc(-c2cc(N)nn2C(=O)Nc2ccc(Cl)cc2)c1 | 7 | 0.8 | 1.1 | -7 | 25 | -8
COc1cccc(C2=CC(c3ccc(OC)c(OC)c3OC)n3nnnc3N2)c1 (stereo unspecified) | / | 0.2 | 0.5 | 52* | 81* | /
COCCCn1[nH]c2c3c(ccc2c1=O)C(=O)c1ccccc1C3=O | -1 | 0.4 | 0.9 | 5 | 64* | 0
O=C(c1ccc2ccccc2c1)N1CCN(c2ccc(O)cc2)CC1 | 5 | 0.8 | 0.4 | 62* | 18 | -3
Cc1nc(-c2ccccc2)sc1C(=O)CSc1ccc(Cl)cc1 | -2 | 0.2 | 1 | 4 | 77* | 4
COc1ccccc1-n1c(C)cc(C=O)c1C | -3 | 0.5 | 0.8 | 24 | 54* | 2
Cc1ccc(OCC(O)CN2C(=O)NC(C)(C)C2=O)cc1 (stereo unspecified) | 2 | / | / | / | / | -2
